RTF Ca sens inh: cardiac RTF calcium desensitization; IANBD-labeled cardiac RTF, Ca2+ fluorescence; AID 493244; 340,000 compounds, 0.12% hits; inhibition, % at 7.15 µM;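 active = inhibition above the mean inhibition of all tested compounds plus 3 SD, cut at about 17% in these data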;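 note: assay run at fixed EC70 calcium of 1.6 mM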
IDE cell inh: cellular human IDE inhibition; P14735; HEK cells, FAbetaB cleavage, fluorescence polarization; inhibition, % at 5.59 µM; 320,000 compounds, 0.41% hits; AID 434962;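 active = percent inhibition above the average of all tested compounds plus 3 SD, set per screening campaign, cut at about 16% in these data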;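 note: IDE supplied by intact live HEK cells; FP after avidin binding of uncleaved biotin substrate so inhibition keeps polarization high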
Target sequence (P14735 whole entry, looked up): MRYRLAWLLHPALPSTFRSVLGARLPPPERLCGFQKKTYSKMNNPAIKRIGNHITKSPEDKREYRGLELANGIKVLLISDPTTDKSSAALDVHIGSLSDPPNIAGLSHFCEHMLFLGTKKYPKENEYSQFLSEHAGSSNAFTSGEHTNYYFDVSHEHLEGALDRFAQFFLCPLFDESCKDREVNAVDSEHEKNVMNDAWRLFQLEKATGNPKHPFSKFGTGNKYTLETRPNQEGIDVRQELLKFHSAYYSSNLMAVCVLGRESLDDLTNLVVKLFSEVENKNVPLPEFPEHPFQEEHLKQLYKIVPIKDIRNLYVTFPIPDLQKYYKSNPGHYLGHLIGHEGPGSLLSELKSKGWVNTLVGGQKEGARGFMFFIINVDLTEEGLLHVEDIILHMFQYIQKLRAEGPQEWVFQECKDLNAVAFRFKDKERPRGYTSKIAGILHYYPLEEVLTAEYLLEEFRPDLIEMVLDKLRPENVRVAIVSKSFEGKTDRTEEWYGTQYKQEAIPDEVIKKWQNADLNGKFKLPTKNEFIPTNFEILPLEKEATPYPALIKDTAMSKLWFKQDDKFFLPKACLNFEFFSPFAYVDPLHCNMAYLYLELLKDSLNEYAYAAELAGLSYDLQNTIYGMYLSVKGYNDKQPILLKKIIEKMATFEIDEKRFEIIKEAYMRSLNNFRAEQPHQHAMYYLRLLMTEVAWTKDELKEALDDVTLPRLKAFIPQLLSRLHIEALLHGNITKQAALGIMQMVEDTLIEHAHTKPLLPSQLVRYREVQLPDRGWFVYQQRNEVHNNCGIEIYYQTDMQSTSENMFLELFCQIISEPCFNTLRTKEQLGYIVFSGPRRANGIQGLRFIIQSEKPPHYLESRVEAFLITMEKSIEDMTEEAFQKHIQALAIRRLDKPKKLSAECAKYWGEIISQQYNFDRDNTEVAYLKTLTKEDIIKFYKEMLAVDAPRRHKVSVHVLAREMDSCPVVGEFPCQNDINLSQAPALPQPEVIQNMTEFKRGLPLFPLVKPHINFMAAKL
cardiac RTF act: increases calcium sensitivity of human cardiac regulated thin filaments; P19429+P45379; IANBD-labeled TnC RTF fluorescence at EC20 calcium; 0% EC20 calcium, 100% full calcium; activation, % at 7.2 µM; 340,000 compounds, 0.24% hits;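 active = activation above the mean over all tested compounds plus 3 SD, cut at about 30% in these data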;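 note: rise in fluorescence read as greater calcium sensitivity of cardiac thin filaments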
IDE cell activ: activators of human insulin-degrading enzyme in cells; activation, % at 5.96 µM; AID 493087; HEK cells, FAbeta-B cleavage, fluorescence polarization; 0% vehicle, 100% cell-free pure enzyme wells; P14735; 340,000 compounds, 0.073% hits;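 active = activation above the mean of all tested compounds plus 3 SD, set per screening campaign, cut at about 17% in these data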
IDE inh confirm: cellular human IDE inhibition, confirmation | 1,200 compounds, 51% hits | shares compounds with IDE cell inh | HEK cells, FAbetaB cleavage, fluorescence polarization | inhibition, % at 5.59 µM | AID 435028;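 active = mean inhibition across triplicate wells above the cutoff set by the earlier primary insulin-degrading enzyme screen, cut at about 16% in these data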
HEK293 tox: HEK cell cytotoxicity, counter-screen for IDE inhibitors; inhibition, % at 5.59 µM; HEK293 cytotoxicity, ATP luminescence; AID 449730; 1,200 compounds, 28% hits; shares compounds with IDE cell inh; in the data active = inhibition above about 22%
Hits are given with their value; n = inactive; x = no result shown; + = active, no number. Rows were chosen to be rich in hits. Some 0.71% of all compounds tested hit in one or more screens of this group.

SMILES	RTF Ca sens inh	IDE cell inh	cardiac RTF act	IDE cell activ	IDE inh confirm	HEK293 tox
Cc1ccc(NC(=O)CN(C)C(=O)CSc2nc3ccccc3c(=O)n2CCO)cc1	n	x	n	n	x	x
COC(=O)CCCCC1SCC2NC(=O)NC21 (configuration not stated)	n	n	n	n	x	x
CC(C)n1ncc2c(C(=O)NCCc3ccc(S(N)(=O)=O)cc3)cc(C3CC3)nc21	n	x	n	n	x	x
O=C(Nc1ccccc1C(=O)Nc1nnc(C(F)(F)F)s1)c1ccccc1Cl	n	n	n	n	x	x
CC(C)CC(=O)NC(c1cccs1)c1ccc2cccnc2c1O (configuration not stated)	n	17	n	n	n	106
COc1cccc(N2CCN(c3ncnc4c3[nH]c3ccc(F)cc34)CC2C)c1 (configuration not stated)	n	38	n	n	28	122
Cc1cc(C(=O)N2CCN(c3cc(Cl)ccc3C)CC2)on1	n	n	n	n	x	x
O=C(C1CCCN(S(=O)(=O)c2ccccc2[N+](=O)[O-])C1)N1CCCC1 (configuration not stated)	n	n	n	n	x	x
CCOCCCNC(=S)N1CCCN(c2nc3cc(C)c(C)cc3cc2C#N)CC1	n	21	n	n	n	n
CC(=O)Nc1ccc(N2C(=O)c3cccc4c(O)ccc(c34)C2=O)cc1	n	95.2	608.8	n	25.9	n
O=C(Cn1cc(Cl)ccc1=O)c1ccc(Cl)cc1	n	n	n	n	x	x
CC1Cc2ccccc2N1Cc1cccc([N+](=O)[O-])c1 (configuration not stated)	n	n	n	n	x	x
Cc1ccc(NC(=O)C(C)Sc2nnc(-c3cccnc3)n2-c2ccccc2)cc1 (configuration not stated)	n	23.5	n	n	n	n
CCc1sc(C(=O)Nc2nc(-c3ccccn3)cs2)cc1C	n	19	n	n	n	50
COc1cc(/C=C2\SC(=S)N(C(C(=O)O)c3ccccc3)C2=O)ccc1O (configuration not stated)	n	64.2	n	n	174.3	n
O=[N+]([O-])c1ccc(/C=C/C2=NN(c3ccccc3)C(c3ccco3)C2)cc1 (configuration not stated)	n	36	n	n	53	n
COc1ccc(/C=C/C(=O)NCC(=O)N/N=C(\C)Cc2ccccc2)cc1	n	n	n	n	x	x
CC(C)(C)n1nnnc1C(c1cccc(C#N)c1)N1CCN2CCCC2C1 (configuration not stated)	n	n	n	n	x	x
Nc1c(/C=C2/C=CC(=O)C(O)=C2)c(=O)nc2sc(CC(=O)N3CCCC3)nn12	n	n	n	n	x	x
O=C(O)CCn1c(SCCOc2ccccc2)nc2ccccc21	n	n	n	n	x	x
COc1c(O)cc2oc(-c3ccc(O)cc3)cc(=O)c2c1O	n	n	n	n	x	x
O=c1cc(CNc2cc(Cl)ccc2Cl)nc2sccn12	n	17	n	n	n	n
COc1ccccc1C(CNC(=O)c1cccc(S(=O)(=O)N2c3ccccc3CC2C)c1)N(C)C (configuration not stated)	n	x	n	n	x	x
O=C(NCC(=O)N1CC=C(c2ccccc2)CC1)c1ccc(OC(F)F)cc1	n	17.6	n	n	n	55.0
O=C(OCCN1C(=O)c2cccc3c(N4CCOCC4)ccc(c23)C1=O)c1ccc(Cl)cc1Cl	n	49	192	n	48	61
SMILES	RTF Ca sens inh	IDE cell inh	cardiac RTF act	IDE cell activ	IDE inh confirm	HEK293 tox
COc1ccc(CC2=CC(=O)c3ccccc3C2=O)cc1	n	46	n	n	35	68
COc1cccc(/C=N/Nc2nc3ccccc3[nH]2)c1O	n	n	n	n	x	x
Fc1ccc(CSc2nnc(-c3ccccn3)o2)cc1	n	x	n	n	x	x
COc1cc(/C=C2/SC(=S)N(CC(=O)O)C2=O)ccc1OC(=O)c1ccco1	n	26	n	n	90	n
O=C1C=C(c2cc3ccccc3s2)C[C@@H](c2ccc(Cl)cc2)C1	n	n	n	n	x	x
CC1=NN(c2cccc([N+](=O)[O-])c2)C(=O)C1	n	n	n	n	x	x
CCOc1cc(/C=C2/SC(=S)N(CC3CCCO3)C2=O)ccc1O (configuration not stated)	n	34.8	n	n	123.5	24.3
COc1ccccc1-[n+]1c(C)cc(/C=C2\Sc3ccccc3N2C)cc1C	n	52	48	n	104	113
CC1CCN(CCc2nc3cc(NC(=O)NC4CCCCC4)ccc3n2C)CC1	n	19.2	n	n	n	n
CCNc1nnc(CSc2nc3ccccc3s2)s1	n	17	n	n	n	n
Cc1ccc(C2=CC(c3ccc(N(C)C)cc3)n3nnnc3N2)cc1 (configuration not stated)	n	41.0	n	n	42.2	n
O=C(NN1C(=O)/C(=C/c2cccs2)SC1=S)c1cccnc1	x	n	x	x	x	x

Bioassay records (PubChem)
